Results taken from PubChem BioAssay (Tox21).
Inconclusive results are not listed. Active and inactive are the calls of the source. Unless noted, the call rests on the fitted dose curve.

What was measured:
[1] = Nuclear factor erythroid 2-related factor 2/antioxidant responsive element (Nrf2/ARE) small molecule agonists: qHTS cell viability counter screen in human keratinocytes (AID 1919968; active means well fitted curve in the direction sought with a large enough effect in the repeat runs; an effect the other way counts as inactive or inconclusive; further: nearly all actives have a fitted effect of over 55% in size)
How it was run: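 Fluorescence read-out from CellTiter-Fluor after 1 h at 37 C. Wells held HaCaT-derived ARE-luciferase reporter cells (1,500/well) treated 23 h with DMSO-dissolved compounds. Run in the same wells as the luciferase agonist read.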

[2] = Nuclear factor erythroid 2-related factor 2/antioxidant responsive element (Nrf2/ARE) small molecule agonists: luciferase reporter gene qHTS assay in human keratinocytes (AID 1919969); further: nearly all actives have a fitted effect of over 35% in size
[3] = target: Gonadotropin-releasing hormone receptor (Homo sapiens) (UniProt P30968); assay: Human gonadotropin-releasing hormone receptor (GnRHR) small molecule agonists, calcium flux assay in GnRHR-HEK293 cells (AID 1920063); further: nearly all actives have a fitted effect of over 35% in size
How it was run: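 Calcium-dye fluorescence, Ex/Em=480/540, recorded every 1 sec over 3 min after compound addition to GnRHR-HEK293 cells. Cells had been seeded 18 hours earlier and dye-loaded for 1 hour at 37 C. Fifteen concentrations, triplicates.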

[4] = target: KiSS-1 receptor (Homo sapiens) (UniProt Q969F8); assay: Human kisspeptin (KISS1R) small molecule agonists, calcium flux assay in KISS1R-HEK293 cells (AID 1920064; active means well fitted curve in the direction sought with a large enough effect in the repeat runs; an effect the other way counts as inactive or inconclusive)
How it was run: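 Calcium flux read-out: kinetic fluorescence at Ex/Em=480/540, 1 s intervals over 3 min, after pin-tool compound addition to dye-loaded KISS1R-HEK293 cells. Fifteen concentrations, triplicates.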

[5] = G protein-coupled receptor (GPCR) small molecule agonists, calcium flux assay: HEK293 wild type cell line counter screen (AID 1920065)
How it was run: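 Agonist mode; 18 h seeding at 37 C, 1 h dye load at 37 C; compounds pinned from DMSO, ATP as positive control; kinetic fluorescence 480/540 nm, 3 min, 1 s reads; 15 concentrations, triplicate.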

[6] = p53 small molecule agonists, cell-based qHTS assay with rat liver microsomes (AID 1963578)
How it was run: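 Metabolic activation is supplied by rat liver microsomes with NADPH (each 0.5 mg/mL final). p53RE-bla cells incubate with compound 16 h at 37 C; reporter activity is measured by LiveBLAzer fluorescence.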

[7] = p53 small molecule agonists, cell-based qHTS assay with human liver microsomes: qHTS cell viability counter screen (AID 1963579); further: nearly all actives have a fitted effect of over 45% in size
How it was run: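 After the 460/530 nm beta-lactamase read, CellTiter-Glo was added to the same wells and luminescence measured after 30 min at room temperature, giving viability of p53RE-bla cells treated 16 h with compounds plus microsomes and NADPH.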

[8] = p53 small molecule agonists, cell-based qHTS assay with rat liver microsomes: qHTS cell viability counter screen (AID 1963580); further: nearly all actives have a fitted effect of over 45% in size
How it was run: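 Luminescent ATP readout (CellTiter-Glo, 30 min at room temperature) reports viability of p53RE-bla HCT-116 cells after 16 h at 37 C with test compounds under metabolic activation by rat liver microsomes and NADPH at 0.5 mg/mL final each.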

[9] = p53 small molecule agonists, cell-based qHTS assay (AID 1963582; active means well fitted activation curve with a large enough effect in the signal ratio in the repeat runs, not every such curve was filed as active; the % refers to the signal ratio)
How it was run: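 Fluorescence intensity read-out of a beta-lactamase reporter under a p53 response element. Cells were exposed to DMSO-dissolved compounds for 16 h at 37 C, then developed with FRET substrate for 2 h at RT.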

[10] = target: 5-hydroxytryptamine receptor 2A (Homo sapiens) (UniProt P28223); assay: 5-hydroxytryptamine receptor 2A (HTR2A) small molecule antagonists, cell-based qHTS assay (AID 1963586); further: nearly all actives have a fitted effect of over 45% in size
How it was run: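 CHO cells stably expressing human HTR2A were plated for 18 h at 37 C, then loaded with calcium dye for 1 h. Compounds were preincubated 5 min at room temperature before DOI (4 nM solution) was added. Kinetic fluorescence was read for 3 min.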

[11] = target: 5-hydroxytryptamine receptor 2A (Homo sapiens) (UniProt P28223); assay: 5-hydroxytryptamine receptor 2A (HTR2A) small molecule agonists, cell-based qHTS assay (AID 1963587); further: nearly all actives have a fitted effect of over 30% in size
How it was run: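 HTR2A-CHO cells, plated 18 h at 37 C/5% CO2, dye-loaded 1 h at 37 C; compounds in DMSO added by pin tool (agonist mode). Intracellular calcium flux read as kinetic fluorescence on FDSS over 2 min at 1 s intervals.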

[12] = target: Muscarinic acetylcholine receptor M1 (Homo sapiens) (UniProt P11229); assay: Cholinergic receptor muscarinic 1 (CHRM1) small molecule antagonists, cell-based qHTS assay (AID 1963588); further: nearly all actives have a fitted effect of over 40% in size
How it was run: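 Compounds were tested at 15 concentrations in three independent runs. Dye-loaded CHRM1-CHO cells were exposed 5 min at room temperature before stimulation by acetylcholine added at 50nM. Intracellular calcium was read kinetically on FDSS for 3 min.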

[13] = target: Muscarinic acetylcholine receptor M1 (Homo sapiens) (UniProt P11229); assay: Cholinergic receptor muscarinic 1 (CHRM1) small molecule agonists, cell-based qHTS assay (AID 1963589); further: nearly all actives have a fitted effect of over 35% in size
How it was run: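 Calcium flux read-out: kinetic fluorescence at 1 sec intervals after pin-tool compound addition to dye-loaded CHRM1-CHO cells (human M1). Agonist mode; 15 concentrations tested in triplicate independent runs.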

[14] = cAMP Responsive Elements (CRE) small molecule agonists, cell-based qHTS assay (AID 1963590)
How it was run: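 Beta-lactamase reporter readout: LiveBLAzer B/G FRET substrate, 2 h at room temperature, added after 3 h compound treatment of CRE-bla HEK 293T cells at 37 C/5% CO2.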

[15] = cAMP Responsive Elements (CRE) small molecule antagonists, cell-based qHTS assay (AID 1963591; active means well fitted inhibition curve with a large enough effect in the signal ratio in the repeat runs, not every such curve was filed as active; the % refers to the signal ratio)
How it was run: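 HEK293T CRE-bla; 18 h preincubation; compound pin-transfer; NKH477 0.25 uM final, 3 h, 37 C; LiveBLAzer FRET substrate 2 h RT.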

[16] = target: Beta-2 adrenergic receptor (Homo sapiens) (UniProt P07550); assay: Adrenergic beta2 receptor (ADRB2) small molecule antagonists, cell-based qHTS assay (AID 1963592); further: series mostly up to about 92 µM; nearly all actives have a fitted effect of over 50% in size
How it was run: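 Assay format: CHO-ADRB2 cells, 18-20hr seeding at 37C/5% CO2, then compound plus 1nM isoproterenol agonist mix for 0.5hr RT. Homogeneous time-resolved fluorescence cAMP detection after 1hr, expressed as 665/615 nm ratio.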

[17] = target: D(2) dopamine receptor (Homo sapiens) (UniProt P14416); assay: Dopamine D2 receptor (DRD2) small molecule agonists, cell-based qHTS assay (AID 1963594); further: nearly all actives have a fitted effect of over 35% in size
How it was run: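 HEK293 cells stably expressing DRD2 were cultured 24 h at 37 C, then given Ro20-1724 (0.1 mM final) and compounds for 10 min at room temperature. NKH477 (200nM) was then added for 30 min. cAMP was read by HTRF.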

[18] = target: D(2) dopamine receptor (Homo sapiens) (UniProt P14416); assay: Dopamine D2 receptor (DRD2) small molecule antagonists, cell-based qHTS assay (AID 1963595; active means well fitted inhibition curve with a large enough effect in the signal ratio in the repeat runs, with a control signal flat; the % refers to the signal ratio)
How it was run: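 In this cell-based antagonist screen, compounds act for 10 min at room temperature before a 30 min challenge with 12 nM quinpirole and 200 nM NKH477. cAMP is quantified by HTRF competition in DRD2-HEK293 cells containing 0.1 mM Ro20-1724.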

[19] = p53 small molecule agonists, cell-based qHTS assay: qHTS cell viability counter screen (AID 1963581); further: nearly all actives have a fitted effect of over 45% in size
How it was run: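 Cytotoxicity read-out: ATP-based luminescence (CellTiter-Glo, 30 min RT) measured in the same wells as the p53 reporter assay, HCT-116 p53RE-bla cells, 16 h compound exposure at 37 C.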

[20] = target: Beta-2 adrenergic receptor (Homo sapiens) (UniProt P07550); assay: Adrenergic beta2 receptor (ADRB2) small molecule agonists, cell-based qHTS assay (AID 1963593);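 further: CHO cells stably overexpressing human ADRB2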
How it was run: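 CHO cells stably over-expressing ADRB2 were plated overnight at 37C, then dosed with compounds plus a stimulation mix containing 100uM IBMX and 25uM Ro-20-1724 for 0.5hr at room temperature. cAMP was measured by HTRF competition, 1hr.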

Measured: Potency

Sequence of Muscarinic acetylcholine receptor M1 (Homo sapiens) (P11229 whole entry, looked up): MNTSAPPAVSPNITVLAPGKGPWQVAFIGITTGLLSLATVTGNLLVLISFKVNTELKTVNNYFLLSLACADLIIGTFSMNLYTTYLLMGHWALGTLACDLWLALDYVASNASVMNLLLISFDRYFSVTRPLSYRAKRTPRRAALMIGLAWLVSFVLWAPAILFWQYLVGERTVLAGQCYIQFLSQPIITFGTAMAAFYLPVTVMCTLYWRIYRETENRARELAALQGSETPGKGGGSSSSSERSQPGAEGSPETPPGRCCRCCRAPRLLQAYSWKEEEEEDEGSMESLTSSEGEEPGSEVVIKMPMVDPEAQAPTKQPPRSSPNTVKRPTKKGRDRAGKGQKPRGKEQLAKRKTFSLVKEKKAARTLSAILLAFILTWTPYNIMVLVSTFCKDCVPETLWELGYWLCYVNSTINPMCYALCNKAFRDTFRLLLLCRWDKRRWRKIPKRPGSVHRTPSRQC
Sequence of Beta-2 adrenergic receptor (Homo sapiens) (P07550 whole entry, looked up): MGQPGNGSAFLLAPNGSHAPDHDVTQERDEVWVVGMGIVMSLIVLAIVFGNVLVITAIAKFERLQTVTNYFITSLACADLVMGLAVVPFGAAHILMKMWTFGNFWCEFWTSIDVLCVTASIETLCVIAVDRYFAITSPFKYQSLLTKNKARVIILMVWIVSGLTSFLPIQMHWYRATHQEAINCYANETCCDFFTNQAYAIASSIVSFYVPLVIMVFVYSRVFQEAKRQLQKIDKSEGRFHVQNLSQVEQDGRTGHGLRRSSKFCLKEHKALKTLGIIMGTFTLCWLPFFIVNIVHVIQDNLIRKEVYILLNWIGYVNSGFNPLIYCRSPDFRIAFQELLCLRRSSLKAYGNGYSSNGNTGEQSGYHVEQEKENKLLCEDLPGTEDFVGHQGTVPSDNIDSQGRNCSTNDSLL
Sequence of Gonadotropin-releasing hormone receptor (Homo sapiens) (P30968 whole entry, looked up): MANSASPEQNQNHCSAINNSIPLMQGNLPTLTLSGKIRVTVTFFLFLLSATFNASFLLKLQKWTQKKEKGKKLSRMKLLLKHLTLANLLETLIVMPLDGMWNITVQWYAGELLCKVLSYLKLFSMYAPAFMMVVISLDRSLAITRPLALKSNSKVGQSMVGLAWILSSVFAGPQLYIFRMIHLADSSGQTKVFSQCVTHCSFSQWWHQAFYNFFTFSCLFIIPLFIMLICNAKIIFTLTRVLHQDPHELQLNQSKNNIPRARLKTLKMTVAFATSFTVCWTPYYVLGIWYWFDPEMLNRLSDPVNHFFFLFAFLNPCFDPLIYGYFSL
Sequence of D(2) dopamine receptor (Homo sapiens) (P14416 whole entry, looked up): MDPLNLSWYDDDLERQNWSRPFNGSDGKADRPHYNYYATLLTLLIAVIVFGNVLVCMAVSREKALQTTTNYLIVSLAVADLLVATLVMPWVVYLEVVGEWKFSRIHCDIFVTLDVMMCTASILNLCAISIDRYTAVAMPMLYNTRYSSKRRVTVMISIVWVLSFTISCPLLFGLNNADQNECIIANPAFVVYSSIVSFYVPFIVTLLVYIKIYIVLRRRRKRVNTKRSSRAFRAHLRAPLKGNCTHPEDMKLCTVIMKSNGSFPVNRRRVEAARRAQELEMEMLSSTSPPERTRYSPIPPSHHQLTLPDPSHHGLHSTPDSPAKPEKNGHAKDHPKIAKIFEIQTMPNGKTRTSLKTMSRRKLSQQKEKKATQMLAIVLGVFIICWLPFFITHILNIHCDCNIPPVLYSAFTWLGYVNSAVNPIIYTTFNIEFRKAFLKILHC
Sequence of 5-hydroxytryptamine receptor 2A (Homo sapiens) (P28223 whole entry, looked up): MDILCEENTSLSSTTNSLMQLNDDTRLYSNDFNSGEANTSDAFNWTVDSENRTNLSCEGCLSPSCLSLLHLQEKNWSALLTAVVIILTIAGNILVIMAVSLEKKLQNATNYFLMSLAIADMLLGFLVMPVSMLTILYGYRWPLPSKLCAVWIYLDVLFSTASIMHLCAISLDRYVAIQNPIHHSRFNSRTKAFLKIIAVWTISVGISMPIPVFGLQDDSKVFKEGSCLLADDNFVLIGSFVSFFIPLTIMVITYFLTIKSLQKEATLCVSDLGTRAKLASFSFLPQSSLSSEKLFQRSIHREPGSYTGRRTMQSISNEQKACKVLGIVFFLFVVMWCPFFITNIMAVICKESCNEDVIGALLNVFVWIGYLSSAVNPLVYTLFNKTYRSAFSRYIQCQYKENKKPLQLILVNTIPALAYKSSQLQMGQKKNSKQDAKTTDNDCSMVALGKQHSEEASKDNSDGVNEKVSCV
Sequence of KiSS-1 receptor (Homo sapiens) (Q969F8 whole entry, looked up): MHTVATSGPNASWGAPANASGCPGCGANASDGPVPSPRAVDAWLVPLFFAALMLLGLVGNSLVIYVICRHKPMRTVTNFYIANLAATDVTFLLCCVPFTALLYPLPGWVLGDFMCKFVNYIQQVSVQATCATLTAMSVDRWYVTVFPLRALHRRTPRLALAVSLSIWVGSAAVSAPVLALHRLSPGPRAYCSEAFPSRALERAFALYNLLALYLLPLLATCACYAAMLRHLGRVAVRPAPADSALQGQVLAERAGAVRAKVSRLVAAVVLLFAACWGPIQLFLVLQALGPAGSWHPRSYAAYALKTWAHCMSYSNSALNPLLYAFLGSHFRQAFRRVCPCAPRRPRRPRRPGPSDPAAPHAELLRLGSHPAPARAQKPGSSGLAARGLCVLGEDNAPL

C/C=C(\C)C(=O)OCCC(C)CCC=C(C)C (centres undefined)
not listed: [19] | [20]
inactive: all other assays above

CCCC(C)C
not listed: [9] | [20]
inactive: all other assays above

CN(C)Cc1ccccc1
not listed: [19]
inactive: all other assays above

C[C@]12CCC(=O)C=C1CC[C@@H]1[C@@H]2[C@@H](O)C[C@@]2(C)[C@H]1CC[C@]2(O)C(=O)COC(=O)CCC(=O)O
not listed: [9] | [11]
inactive: all other assays above

O=C1CCCCO1
not listed: [8] | [20]
inactive: all other assays above

CCN(CC)C(=O)/C(C#N)=C/c1cc(O)c(O)c([N+](=O)[O-])c1
not listed: [8] | [9] | [14] | [15] | [17] | [19] | [20]
inactive: all other assays above
